# Screens as filed in PubChem BioAssay.
# hcDAF-12 act: H. contortus DAF-12 activation, primary screen; activation, % at 6.8 µM; 1.4% of 370,000 active; HEK293 hcDAF-12 lit1-tk-luc reporter, luminescence; 0% DMSO, 100% Δ7-dafachronic acid;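 active means activation above the mean of all tested compounds plus 3 SD, cut at about 5.5% in these data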;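 further: 100% = response to 3 µM Δ7-dafachronic acid high control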
# DAX1 inh-1: blocks DAX1 repression of SF-1 activated StAR promoter; HEK293T StAR-luciferase reporter, SF-1/DAX-1 repression relief; inhibition, % at 6.8 µM; 1.1% of 370,000 active;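 active means inhibition above the mean over all tested compounds plus 3 SD, cut at about 3.6% in these data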;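 further: 0% = DAX-1 cells with DMSO and 100% = cells lacking DAX-1 with DMSO; higher inhibition means more luminescence from relief of DAX-1 repression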
# ssDAF12 agonist: activates DAF-12 receptor from parasite S. stercoralis; HEK293 ssDAF-12/GRIP1 lit1-tk-luc reporter, luminescence; % of 3 µM dafachronic acid response; activation, % at 6.8 µM; 1% of 370,000 active; AID 652126;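 active means activation above the mean over all tested compounds plus 3 SD, cut at about 0.9% in these data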;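 further: 0% = DMSO-only wells and 100% = 3 µM delta7-dafachronic acid wells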
# DAX1 inh-2: inhibitors of human orphan nuclear receptor DAX1 (NR0B1). HEK293 Gal4-DAX1 luciferase reporter, luminescence. 0.99% of 340,000 active. P51843. inhibition, % at 6.75 µM. AID 504766;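 active means inhibition above the mean over all tested compounds plus 3 SD, cut at about 4.2% in these data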;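 further: 0% = DAX1-transfected cells with DMSO and 100% = empty-vector control cells with DMSO; inhibition shows as a rise in luminescence from relieved DAX1 repression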
# Target sequence (P51843 207-470 limits assumed): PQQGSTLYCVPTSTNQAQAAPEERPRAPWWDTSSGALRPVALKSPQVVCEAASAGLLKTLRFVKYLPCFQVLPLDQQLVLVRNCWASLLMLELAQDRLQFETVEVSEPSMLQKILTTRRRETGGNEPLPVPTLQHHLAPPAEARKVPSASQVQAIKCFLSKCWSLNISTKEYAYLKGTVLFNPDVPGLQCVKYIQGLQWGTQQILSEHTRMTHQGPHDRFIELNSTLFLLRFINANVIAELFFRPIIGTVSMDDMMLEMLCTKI
# hgDAF12 agonist: hgDAF-12 agonism, primary luciferase screen; AID 687014; 1.8% of 370,000 active; HEK293 GAL4-hgDAF12 UAS-luciferase reporter, agonist luminescence; normalized to butyrate control; activation, % at 6.8 µM;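 active means activation above a cutoff set at the mean of all screened compounds plus 3 SD, cut at about 10% in these data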;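 further: 0% = DMSO wells and 100% = sodium butyrate wells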
# Active calls of the source: *; / = not tested or not shown. A selection: hits, their analogues and other compounds. The true share with any hit is near 4.1%.
SMILES,hcDAF-12 act,DAX1 inh-1,ssDAF12 agonist,DAX1 inh-2,hgDAF12 agonist
COc1ccc(CN(C)C(=O)[C@@H](Cc2ccccc2)NC(=O)[C@H]2O[C@@H](n3ccc(N)nc3=O)[C@H](O)[C@@H]2O)cc1OC,-0.4,0.7,-0.7,/,-0.1
CCOn1c(=O)c(-c2ccc(F)cc2)[n+]([O-])c2ccccc21,0.6,0.3,-1.1,4.8*,-2.2
O=C(Cc1csc(Nc2nc(=S)[nH]c3ccccc23)n1)NCc1cccc(Cl)c1,6.5*,-0.7,0.7,0.2,0.0
c1ccc2c(Nc3nnc(-c4ccncc4)s3)cccc2c1,2.2,0.9,-0.3,0.7,10.5*
Cc1cc(NC(=O)CCC(=O)N(c2cccc(F)c2)C(C(=O)NC2CCCC2)c2ccc(C)o2)no1 (centres undefined),-2.8,-0.1,-1.6,2.3,-0.7
COc1cc(-c2cnc3c(NC=O)cc(-c4ccc(N5CCN(C)CC5)cc4)cn23)cc(OC)c1OC,2.9,2.5,0.4,/,10.7*
CCOC(=O)c1[nH]c2ccccc2c1NC(=S)Nc1cc(C)ccc1C,6.1*,-0.5,0.2,2.0,5.5
C[C@H](CO)N1C[C@H](C)[C@@H](CN(C)S(=O)(=O)c2ccccc2)Oc2ccc(NC(=O)NC3CCCCC3)cc2C1=O,0.4,4.2*,-0.4,-0.8,-0.1
N/C(=N\OC(=O)c1cccc(Cl)c1)c1cccnc1,4.7,1.5,0.2,1.6,11.1*
COc1ccc(OCc2cccc(C(=O)Nn3cc([N+](=O)[O-])cn3)c2)cc1,5.3,2.5,-0.4,-3.6,11.4*
Cc1ccnc(NC(=O)Nc2ccc3c(c2)N(C)C(=O)CS3)c1,-0.5,2.3,-1.1,-1.2,10.5*
CC1(C)C=Cc2cc3ccc(=O)oc3cc2O1,2.3,1.2,0.2,6.7*,8.1
CC1(C)C=C2C(N(Cc3ccc4c(c3)OCO4)C(=N)N2C(=O)OCc2ccccc2)n2c(=O)n(-c3ccccc3)c(=O)n21 (centres undefined),0.8,/,-1.2,/,-0.5
Nc1[nH]c(C(=O)c2ccccc2)c(-c2ccc(Cl)cc2)c1C(=O)c1c[nH]c2ccc(Br)cc12,2.5,-0.8,-0.5,/,3.7
O=C(NCc1ccccc1)OC1CCC12CCC(c1ccccc1)CC2 (centres undefined),-0.1,/,-1.4,/,3.2
CSc1nc(C(C)C)ccc1CNC(=O)CC(C)c1ccccc1 (centres undefined),-0.6,0.0,-1.0,-0.6,-4.5
Cc1nc(NC(=O)c2ccc(Br)o2)sc1C,2.3,2.4,-0.1,2.2,10.1
CCOc1ccccc1N1C(=O)CC(Sc2ccccc2N)C1=O (centres undefined),0.2,-0.5,-0.7,1.5,0.0
C=CCN1C(=O)[C@@H](CC(=O)N2CCC(c3ccccc3)CC2)[C@]2(C(=O)OCC)CCCCC/C=C/12,-2.4,-0.4,-1.2,/,-3.0
Cc1ccc(NCCCn2cnc(C(=O)Nc3ccc(C)c(C)c3)n2)cc1C,-1.2,-0.4,-1.2,-1.1,-0.7
CC(=O)c1ccc(OCC(=O)N(CCC2=CCCCC2)c2c(N)n(Cc3ccccc3)c(=O)[nH]c2=O)cc1,-1.5,0.3,-1.1,1.1,4.3
O=C(Nc1ccc(OC(F)(F)F)cc1)c1cnccn1,1.6,1.3,-0.3,6.4*,9.2
COc1ccc(CNC(=O)c2cccc(N3CCCC3=O)c2)cc1,-1.7,0.3,1.2*,0.2,1.7
CCCc1cc(C(=O)Cc2ccc(F)cc2)c(O)cc1O,-0.8,-0.4,-1.4,0.0,0.0
Cc1ccc(S(=O)(=O)N2CCOCC2)cc1NC(=O)CSCc1c(C)noc1C,-1.3,3.6*,-1.3,0.8,0.1
SMILES,hcDAF-12 act,DAX1 inh-1,ssDAF12 agonist,DAX1 inh-2,hgDAF12 agonist
O=C(O)CCCC(=O)Nc1nc2n(n1)C(c1ccc(F)cc1)CC(c1ccc(Cl)cc1)N2 (centres undefined),-0.9,0.5,1.8*,0.7,1.9
COc1cccc(NC(=O)COC(=O)c2c(F)cccc2Cl)c1,1.2,0.6,-0.5,4.4*,6.1
CC(/C=N/NC(=O)c1ccccc1C)=C\c1ccccc1,1.9,0.5,-0.5,/,3.2
c1ccc(-c2nnc(-c3ccco3)o2)cc1,5.8*,2.5,-0.3,3.4,10.6*
N#Cc1ccccc1OCC(=O)Nc1ccc2c(c1)OCCCO2,-0.7,0.6,-0.8,-0.3,7.5
CCC[C@H]1[C@@H](NCc2ccccc2)CC[C@@]23CCCN2C(=O)CCC[C@@H]13,-1.9,/,-2.0,/,1.6
Cc1ccc2sc(NNC(=O)c3cc(=O)c4ccccc4o3)nc2c1C,2.4,-0.6,0.2,0.8,2.6
COc1c2c(cc3c1c(=O)c1ccccc1n3C)OCO2,0.5,0.2,-1.2,/,1.2
N/C(=N\OC(=O)/C=C/c1ccccc1)c1ccc(Cl)cc1,-1.8,-0.5,-0.9,/,3.6
O=C(c1cc2ccccc2o1)N1CCN(Cc2nc3ccccc3s2)CC1,6.2*,0.4,0.7,0.6,4.8
O=Nc1ccccn1,0.9,1.0,-0.5,/,5.5
CC(=O)N1CCN(c2ccc(NC(=O)c3ccco3)cc2)CC1,4.7,0.7,1.9*,1.6,8.6
Cc1ccc(C(=O)Nc2ccc(N3CCN(C)CC3)cc2)cc1,1.2,1.7,1.3*,3.7,10.0
O=C(c1ccc2c(c1)OCCCO2)c1cccs1,4.7,2.8,0.1,2.0,10.5*
CC(OC(=O)c1cc(O)c2ccccc2c1O)C(=O)Nc1ccc(C(N)=O)cc1 (centres undefined),3.5,-1.7,1.4*,0.6,0.6
Cc1ccc(-c2nc3c4ccccc4ccn3c2Cc2ccccc2C(F)(F)F)cc1,4.5,0.8,0.9*,/,1.9
CC(=O)Nc1ccc(C(=O)N2CCCC(c3cc(C(=O)Nc4ccccc4)no3)C2)cc1 (centres undefined),-3.6,-2.6,-1.5,/,-5.1
COC(=O)C1CN(Cc2ccc(F)cc2)CCS(=O)(=O)N1Cc1ccccc1 (centres undefined),-1.9,-0.6,-0.3,/,-2.9
CCCCCNC(=O)c1nc(-c2c(F)cccc2F)oc1-c1ccccc1,-1.6,-1.6,-1.4,/,-1.3
COCCNC(=O)C1(C)CCCN(C(=O)c2cc(C)on2)C1 (centres undefined),1.4,-0.9,-0.3,/,-1.5
CN(C)C(=O)C1=NOC2(C1)C(=O)Nc1ccccc12 (centres undefined),-0.6,-0.3,-0.4,/,2.8
O=C(Cc1csc(Nc2nc(=S)[nH]c3ccccc23)n1)NCc1ccccc1Cl,5.9*,-0.6,1.2*,0.3,6.8
Cc1cccc(OCC(=O)Nc2ccc3c(c2)nc(CCN2CCC(C)CC2)n3C)c1,1.2,-0.3,-1.4,-0.3,-3.3
C=CCOC(=O)C(CO)NC(=O)CCCC(=O)O (centres undefined),-1.6,0.3,-1.2,/,7.0
O=C(CN1C(=O)NC2(CCCC2)C1=O)Nc1nc2ccccc2s1,5.8*,1.4,0.7,3.5,4.7
O=S(=O)(c1ccccc1)N1CCNCC1,0.8,-0.1,-0.8,1.8,0.3
COC(=O)[C@]12CCCCC=C1N(Cc1ccc(OC)cc1)C(=O)[C@@H]2CC(=O)N1CCOCC1,-1.1,-1.1,-0.5,/,-0.9
